One may read the AC50 as the midpoint of the concentration-response curve, whichever way the signal moves.

Results filed as inconclusive are left out. Calls of active or inactive are those of the source. How the source made its calls, unless noted: active means hit-call score of the fitted dose curve at least 0.9, where 1 is the maximum; inactive means score below 0.9.

Results on nine molecules are retold here after PubChem BioAssay (EPA / NIEHS).

Assay [1] can be described thus: ATG_RORE_CIS: Attagene CIS-FACTORIAL HepG2 Assay for human RAR-related Orphan Receptor Element (RORE) (AID 2282959). The settings on record: HepG2 Attagene cis-factorial RORE reporter, mRNA; actives raise or lower the signal. A digest of the protocol: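 Transient MRTU transfection of human HepG2 liver cells (FuGene 6); 24 h compound exposure; TriZol RNA, oligo(dT) RT, PCR, FAM labeling, HpaI cut, CE fragment analysis. DMSO = negative control/baseline.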

A short description of assay [2]: ATG_Sox_CIS: Attagene CIS-FACTORIAL HepG2 Assay for human SRY-box transcription factor (SOX) (AID 2282960). The settings on record: HepG2 Attagene cis-factorial SOX reporter, mRNA; actives raise or lower the signal. A digest of the protocol:
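Endogenous factor activity in human liver HepG2 cells carrying transfected cis-regulated reporter units. RNA taken 24 h post-dose, reverse-transcribed, PCR-amplified and sized by capillary electrophoresis. Gain or loss of signal fitted relative to DMSO.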

Assay [3] has as its target Transcription factor Sp1 (Homo sapiens) (UniProt P08047). Put plainly: ATG_Sp1_CIS: Attagene CIS-FACTORIAL HepG2 Assay for human Specificity Protein 1 (Sp1) (AID 2282961). The settings on record: HepG2 Sp1 cis-reporter transcription, actives raise or lower the signal. In outline: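 Transient MRTU-transfected HepG2, 24 h compound exposure. Total RNA → oligo(dT) RT → PCR of reporter → 6-FAM primer extension → HpaI digest → CE. Endpoint fitted both directions vs DMSO.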

Assay [4] is described as follows: ATG_SREBP_CIS: Attagene CIS-FACTORIAL HepG2 Assay for human Sterol Regulatory Element Binding (SREBP) (AID 2282962). The settings on record: HepG2 Attagene cis-factorial SREBP reporter, mRNA; actives raise or lower the signal. In outline: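 In this cis-format assay, HepG2 liver cells express reporters controlled by promoter elements responsive to native transcription factors. Exposure lasts 24 h; reporter mRNA fluorescence from capillary electrophoresis gives the signal, fitted bidirectionally against DMSO.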

The nature of assay [5]: ATG_TCF_b_cat_CIS: Attagene CIS-FACTORIAL HepG2 Assay for human T-Cell-Factor with beta-catenin (TCF/b-cat) (AID 2282965). The settings on record: HepG2 TCF/beta-catenin cis-reporter transcription, actives raise or lower the signal. In outline: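 Using capillary electrophoresis as the read-out, labelled reporter cDNA fragments from transiently transfected HepG2 were sized and quantified. Exposure lasted 24 hours; activity in either direction was referenced to DMSO.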

The nature of assay [6]: ATG_TGFb_CIS: Attagene CIS-FACTORIAL HepG2 Assay for human Transforming Growth Factor (TGF) (AID 2282967). The settings on record: HepG2 Attagene CIS TGFb reporter, mRNA transcription; actives raise or lower the signal. In outline: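 Liver HepG2 line, cis-factorial reporter panel, 24 h dosing. Quantitation: RT-PCR products labeled with 6-FAM, cut with HpaI, resolved by capillary electrophoresis; DMSO-referenced bidirectional analysis.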

The nature of assay [7]: ATG_VDRE_CIS: Attagene CIS-FACTORIAL HepG2 Assay for human Vitamin D Receptor Element (VDRE) (AID 2282968). The settings on record: HepG2 VDRE cis-reporter transcription, actives raise or lower the signal. A digest of the protocol: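 Steps: transfect HepG2 with multiple reporter transcription units; dose chemicals 24 h; isolate RNA; RT-PCR; label with 6-FAM primer extension; HpaI digest; capillary electrophoresis. Curves fitted both directions against DMSO.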

Assay [8] has as its target X-box-binding protein 1 (Homo sapiens) (UniProt P17861). Briefly: ATG_Xbp1_CIS: Attagene CIS-FACTORIAL HepG2 Assay for human X-box Binding Protein 1 (XBP1) (AID 2282972). The settings on record: HepG2 XBP1 cis-element reporter, Attagene multiplex; actives raise or lower the signal. In outline:
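Changes in reporter transcript abundance, read by RT-PCR and capillary electrophoresis, reflect endogenous transcription factor activity. Transfected HepG2 cells received compound for 24 hours; DMSO defined baseline for bidirectional analysis.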

A short description of assay [9]: ATG_M_19_TRANS: Attagene TRANS-FACTORIAL HepG2 Assay for M19 Transcription Factor (Internal Marker) (AID 2282974; active means hit-call score of the fitted dose curve at least 0.9, where 1 is the maximum). The settings on record: HepG2 Attagene TRANS-FACTORIAL M19 internal marker reporter. A digest of the protocol: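 Fluorescence of 6-FAM-labelled reporter cDNA fragments, separated by capillary electrophoresis, served as the readout. These derived from HepG2 cells carrying transfected GAL4-UAS reporter units after 24 h dosing, with DMSO as negative control.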

The nature of assay [10]: ATG_GAL4_TRANS: Attagene TRANS-FACTORIAL HepG2 Assay for GAL4 (Internal Marker) (AID 2282976; active means hit-call score of the fitted dose curve at least 0.9, where 1 is the maximum). The settings on record: HepG2 Attagene TRANS GAL4 internal marker reporter. In outline:
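RT-PCR/capillary electrophoresis readout of reporter mRNA. HepG2, transient MRTU transfection (GAL4-UAS reporters), 24 h compound exposure. Background-control endpoint, positive direction vs DMSO baseline.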

In assay [11] the target is Estrogen-related receptor gamma (Homo sapiens) (UniProt P62508). Put plainly: ATG_ERRg_TRANS: Attagene TRANS-FACTORIAL HepG2 Assay for human Estrogen-Related Receptor gamma (ERRg) (AID 2282977; active means hit-call score of the fitted dose curve at least 0.9, where 1 is the maximum;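 further: hits increase reporter signal over DMSO so potencies reflect activators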). The settings on record: HepG2 Attagene TRANS reporter, ERRg transactivation. A digest of the protocol: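 Induction of reporter transcripts through a chimeric NR-Gal4 protein is quantified in transfected human HepG2 liver cells after 24 h chemical exposure, using RT-PCR with capillary electrophoresis detection and DMSO as baseline.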
Chain of Estrogen-related receptor gamma (Homo sapiens) (P62508 whole entry, looked up, the tested form may be a part): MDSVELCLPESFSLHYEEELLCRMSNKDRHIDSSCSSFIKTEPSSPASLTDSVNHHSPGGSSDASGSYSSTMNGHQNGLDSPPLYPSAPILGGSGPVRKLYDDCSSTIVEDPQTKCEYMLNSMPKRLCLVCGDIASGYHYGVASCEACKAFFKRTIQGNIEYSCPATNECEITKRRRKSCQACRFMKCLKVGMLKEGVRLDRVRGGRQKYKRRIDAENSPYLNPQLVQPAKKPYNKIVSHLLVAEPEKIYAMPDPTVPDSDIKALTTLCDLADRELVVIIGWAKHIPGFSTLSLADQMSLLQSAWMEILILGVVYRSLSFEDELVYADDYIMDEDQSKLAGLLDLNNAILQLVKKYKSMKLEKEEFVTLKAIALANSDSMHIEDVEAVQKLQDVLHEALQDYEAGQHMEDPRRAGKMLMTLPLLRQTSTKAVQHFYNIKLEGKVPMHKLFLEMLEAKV

The target in assay [12] is Signal transducer and activator of transcription 3 (Homo sapiens) (UniProt P40763). Put plainly: ATG_STAT3_CIS: Attagene CIS-FACTORIAL HepG2 Assay for human Signal Transducer and Activator of Transcription 3 (STAT3) (AID 2282963). The settings on record: HepG2, Attagene cis-factorial STAT3 reporter transcription; actives raise or lower the signal. In outline:
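HepG2, MRTU-transfected, 24 h dosing. RNA → RT → PCR → FAM label → HpaI → CE. Bidirectional fit vs DMSO.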

Assay [13] can be described thus: ATG_TA_CIS: Attagene CIS-FACTORIAL HepG2 Assay for human TA Basal Promoter (AID 2282964). The settings on record: HepG2 Attagene CIS-factorial TA basal promoter reporter; actives raise or lower the signal. A digest of the protocol: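 Background internal-marker endpoint from a 52-component HepG2 cis-reporter panel. Cells treated 24 h; reporter transcripts quantified via RT-PCR and CE fluorescence against DMSO baseline.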

Assay [14] addresses Estrogen receptor (Homo sapiens) (UniProt P03372). Briefly: ATG_ERa_TRANS: Attagene TRANS-FACTORIAL HepG2 Assay for human Estrogen Receptor alpha (ERa) (AID 2282970; active means hit-call score of the fitted dose curve at least 0.9, where 1 is the maximum). The settings on record: HepG2 Attagene TRANS ERa GAL4 reporter, mRNA. A digest of the protocol: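 Reporter mRNA induction after 24 hours, detected by fluorescent RT-PCR and capillary electrophoresis, gives the read-out. Cells are HepG2 transiently transfected with GAL4-UAS reporter transcription units responding to chimeric NR-Gal4. Activity is taken as gain of signal over DMSO baseline.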

Assay [15] deals with Bile acid receptor (Homo sapiens) (UniProt Q96RI1). Put plainly: ATG_FXR_TRANS: Attagene TRANS-FACTORIAL HepG2 Assay for Farnesoid X Receptor (FXR) (AID 2282979; active means hit-call score of the fitted dose curve at least 0.9, where 1 is the maximum;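 further: hits raise reporter mRNA above DMSO so AC50 marks FXR activation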). The settings on record: HepG2 Attagene TRANS FXR-GAL4 reporter transcription. A digest of the protocol: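 Read-out: fluorescent reporter transcripts quantified by capillary electrophoresis after RT-PCR of total RNA. Source cells were HepG2 transiently carrying chimeric NR-GAL4 plus GAL4-UAS reporter units, dosed 24 h. Activity fitted upward relative to DMSO baseline.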
Chain of Bile acid receptor (Homo sapiens) (Q96RI1 whole entry, looked up, the tested form may be a part): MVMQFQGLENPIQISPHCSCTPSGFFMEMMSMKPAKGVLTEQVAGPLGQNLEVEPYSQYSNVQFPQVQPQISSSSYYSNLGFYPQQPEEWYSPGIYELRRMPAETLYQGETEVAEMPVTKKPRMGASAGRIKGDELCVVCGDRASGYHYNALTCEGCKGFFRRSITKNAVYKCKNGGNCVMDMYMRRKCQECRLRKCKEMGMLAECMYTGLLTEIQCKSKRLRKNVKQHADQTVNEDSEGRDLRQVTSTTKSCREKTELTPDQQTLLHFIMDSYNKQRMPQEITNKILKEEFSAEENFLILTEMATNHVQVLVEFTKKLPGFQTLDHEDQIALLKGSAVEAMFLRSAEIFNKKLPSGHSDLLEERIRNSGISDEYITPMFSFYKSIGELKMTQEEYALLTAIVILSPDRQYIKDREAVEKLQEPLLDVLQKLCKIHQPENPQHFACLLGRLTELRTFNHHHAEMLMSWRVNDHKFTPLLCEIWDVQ

Assay [16] is described as follows: ATG_TAL_CIS: Attagene CIS-FACTORIAL HepG2 Assay for human TAL Basal Promoter (AID 2282966).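 Further: background control endpoint measuring basal TAL promoter reporter mRNA not a specific factor.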 The settings on record: HepG2 Attagene cis-factorial TAL promoter reporter; actives raise or lower the signal. A digest of the protocol: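 HepG2, transient MRTU transfection, 24 h compound exposure; RNA → oligo(dT) RT → PCR → 6-FAM primer extension → HpaI digest → CE fluorescence. Bidirectional curve fit vs DMSO. Background-control readout.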

The target of assay [17] is Nuclear receptor subfamily 1 group I member 3 (Homo sapiens) (UniProt Q14994). Briefly: ATG_CAR_TRANS: Attagene TRANS-FACTORIAL HepG2 Assay for human Constitutive Androstane Receptor (CAR) (AID 2282969; active means hit-call score of the fitted dose curve at least 0.9, where 1 is the maximum;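 further: activators raise reporter mRNA above DMSO so AC50 marks induction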). The settings on record: HepG2 Attagene TRANS-FACTORIAL CAR reporter. In outline: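 Steps: transient transfection of HepG2 with multiple GAL4-UAS reporter units; 24 h compound incubation; RNA isolation, RT-PCR, 6-FAM primer extension, HpaI digest; capillary electrophoresis. Gain-of-signal relative to DMSO negative control.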
Chain of Nuclear receptor subfamily 1 group I member 3 (Homo sapiens) (Q14994 whole entry, looked up, the tested form may be a part): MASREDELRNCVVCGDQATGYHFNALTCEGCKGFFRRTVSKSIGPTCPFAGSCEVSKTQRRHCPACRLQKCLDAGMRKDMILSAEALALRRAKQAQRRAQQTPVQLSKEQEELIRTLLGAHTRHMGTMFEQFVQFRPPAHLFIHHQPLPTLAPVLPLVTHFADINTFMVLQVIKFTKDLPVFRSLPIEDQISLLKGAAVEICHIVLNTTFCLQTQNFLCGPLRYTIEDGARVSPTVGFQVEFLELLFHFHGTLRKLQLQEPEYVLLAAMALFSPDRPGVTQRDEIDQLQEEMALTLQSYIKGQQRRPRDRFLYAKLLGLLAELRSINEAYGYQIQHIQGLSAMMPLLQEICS

Assay [18] can be described thus: ATG_PPRE_CIS: Attagene CIS-FACTORIAL HepG2 Assay for human Peroxisome Proliferator-activated Response Element (PPRE) (AID 2282958). The settings on record: HepG2 PPRE cis-element reporter, Attagene transcription factor profiling; actives raise or lower the signal. A digest of the protocol:
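HepG2, transient MRTU transfection (cis promoter elements, endogenous TFs). 24 h dosing. RNA → oligo(dT) RT → PCR → 6-FAM primer extension → HpaI digest → CE. Bidirectional fit vs DMSO.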

Assay [19] concerns the target Steroid hormone receptor ERR1 (Homo sapiens) (UniProt P11474). Put plainly: ATG_ERRa_TRANS: Attagene TRANS-FACTORIAL HepG2 Assay for human Estrogen-Related Receptor alpha (ERRa) (AID 2282971; active means hit-call score of the fitted dose curve at least 0.9, where 1 is the maximum). The settings on record: HepG2 Attagene TRANS reporter, ERRa transactivation. In outline: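 Transfected HepG2, 24 h dosing, ERRa-Gal4 chimera driving GAL4-UAS reporter. Readout: reporter mRNA via RT-PCR plus capillary electrophoresis (fluorescence). Positive direction vs DMSO control.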

Chain of X-box-binding protein 1 (Homo sapiens) (P17861 whole entry, looked up): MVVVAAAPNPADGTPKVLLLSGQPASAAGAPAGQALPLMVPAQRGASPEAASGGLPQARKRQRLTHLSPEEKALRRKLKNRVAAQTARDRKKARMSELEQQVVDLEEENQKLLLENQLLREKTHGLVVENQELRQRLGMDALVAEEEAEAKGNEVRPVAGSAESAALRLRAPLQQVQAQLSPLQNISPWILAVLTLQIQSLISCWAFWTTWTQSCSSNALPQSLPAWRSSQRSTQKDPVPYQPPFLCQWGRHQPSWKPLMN
Chain of Signal transducer and activator of transcription 3 (Homo sapiens) (P40763 whole entry, looked up): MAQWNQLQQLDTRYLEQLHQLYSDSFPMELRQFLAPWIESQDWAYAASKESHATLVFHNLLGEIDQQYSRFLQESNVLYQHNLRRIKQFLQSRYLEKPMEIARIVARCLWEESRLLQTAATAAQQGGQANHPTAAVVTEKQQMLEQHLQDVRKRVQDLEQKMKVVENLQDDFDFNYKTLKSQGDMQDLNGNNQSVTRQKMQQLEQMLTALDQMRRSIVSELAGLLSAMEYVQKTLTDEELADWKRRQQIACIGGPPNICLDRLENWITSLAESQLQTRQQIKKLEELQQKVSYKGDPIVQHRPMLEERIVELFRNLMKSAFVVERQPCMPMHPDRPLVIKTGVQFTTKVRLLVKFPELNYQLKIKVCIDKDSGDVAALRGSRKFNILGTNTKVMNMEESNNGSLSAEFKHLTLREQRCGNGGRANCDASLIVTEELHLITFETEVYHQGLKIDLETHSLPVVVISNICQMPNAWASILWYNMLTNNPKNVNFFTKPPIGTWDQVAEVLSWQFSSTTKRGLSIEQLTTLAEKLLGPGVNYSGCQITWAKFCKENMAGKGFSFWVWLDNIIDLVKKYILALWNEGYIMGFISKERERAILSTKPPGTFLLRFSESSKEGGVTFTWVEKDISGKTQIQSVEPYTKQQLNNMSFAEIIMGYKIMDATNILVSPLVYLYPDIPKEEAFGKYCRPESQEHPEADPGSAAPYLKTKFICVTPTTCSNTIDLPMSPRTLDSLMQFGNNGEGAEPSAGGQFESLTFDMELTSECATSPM
Chain of Steroid hormone receptor ERR1 (Homo sapiens) (P11474 whole entry, looked up, the tested form may be a part): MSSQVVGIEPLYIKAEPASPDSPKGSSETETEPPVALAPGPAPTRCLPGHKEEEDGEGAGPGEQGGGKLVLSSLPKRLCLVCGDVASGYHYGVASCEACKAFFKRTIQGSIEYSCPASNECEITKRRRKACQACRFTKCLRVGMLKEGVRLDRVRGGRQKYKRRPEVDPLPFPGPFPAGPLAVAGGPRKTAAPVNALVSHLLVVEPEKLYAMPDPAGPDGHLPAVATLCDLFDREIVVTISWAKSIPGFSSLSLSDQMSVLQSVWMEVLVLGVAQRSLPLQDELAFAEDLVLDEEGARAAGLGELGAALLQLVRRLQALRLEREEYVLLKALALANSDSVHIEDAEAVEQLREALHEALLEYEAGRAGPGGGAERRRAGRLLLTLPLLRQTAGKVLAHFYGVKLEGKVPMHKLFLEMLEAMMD
Chain of Estrogen receptor (Homo sapiens) (P03372 whole entry, looked up, the tested form may be a part): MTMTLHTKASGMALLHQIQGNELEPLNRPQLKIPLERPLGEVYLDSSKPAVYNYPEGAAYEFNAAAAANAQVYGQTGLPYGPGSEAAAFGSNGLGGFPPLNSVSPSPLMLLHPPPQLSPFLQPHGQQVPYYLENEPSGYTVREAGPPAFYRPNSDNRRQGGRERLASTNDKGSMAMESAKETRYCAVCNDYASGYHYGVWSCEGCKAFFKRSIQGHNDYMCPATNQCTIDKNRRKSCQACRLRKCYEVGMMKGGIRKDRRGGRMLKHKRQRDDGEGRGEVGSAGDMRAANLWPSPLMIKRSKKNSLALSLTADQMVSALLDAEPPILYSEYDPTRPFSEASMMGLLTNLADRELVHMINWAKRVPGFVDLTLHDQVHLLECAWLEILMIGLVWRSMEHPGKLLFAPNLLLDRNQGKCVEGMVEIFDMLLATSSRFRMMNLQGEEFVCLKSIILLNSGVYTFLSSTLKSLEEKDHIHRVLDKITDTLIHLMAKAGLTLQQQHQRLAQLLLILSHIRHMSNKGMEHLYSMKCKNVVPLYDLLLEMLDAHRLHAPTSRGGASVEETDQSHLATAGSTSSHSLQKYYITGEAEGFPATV
Chain of Transcription factor Sp1 (Homo sapiens) (P08047 whole entry, looked up): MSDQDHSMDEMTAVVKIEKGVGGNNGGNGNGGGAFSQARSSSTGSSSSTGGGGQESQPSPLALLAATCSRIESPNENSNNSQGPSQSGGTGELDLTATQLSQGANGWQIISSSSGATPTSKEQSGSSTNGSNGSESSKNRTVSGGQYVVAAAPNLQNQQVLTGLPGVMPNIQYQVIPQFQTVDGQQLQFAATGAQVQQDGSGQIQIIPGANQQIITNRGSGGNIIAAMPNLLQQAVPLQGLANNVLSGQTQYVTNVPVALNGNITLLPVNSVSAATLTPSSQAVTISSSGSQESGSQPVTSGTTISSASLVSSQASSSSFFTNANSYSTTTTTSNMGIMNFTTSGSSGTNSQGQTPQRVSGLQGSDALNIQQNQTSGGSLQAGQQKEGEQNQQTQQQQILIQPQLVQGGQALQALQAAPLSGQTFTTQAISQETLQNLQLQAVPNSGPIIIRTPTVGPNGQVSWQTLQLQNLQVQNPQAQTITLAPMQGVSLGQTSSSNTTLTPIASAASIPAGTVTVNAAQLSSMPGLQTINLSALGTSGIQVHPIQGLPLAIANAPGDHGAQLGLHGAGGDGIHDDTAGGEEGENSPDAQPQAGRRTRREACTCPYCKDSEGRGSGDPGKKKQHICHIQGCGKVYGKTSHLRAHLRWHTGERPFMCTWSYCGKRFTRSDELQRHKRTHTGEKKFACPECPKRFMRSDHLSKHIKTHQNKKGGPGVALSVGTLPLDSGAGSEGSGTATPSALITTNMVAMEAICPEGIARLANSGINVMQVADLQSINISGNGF

For the molecule `ClCC(Cl)CCl`, the call in assay [1], in [2], in assay [3], in assay [4], in assay [5] and in assay [6] was inactive. Besides, the call in [7], in assay [8], in assay [9], in assay [10] and in [11] was inactive.
In the case of `CCCCP(CCCC)CCCC`, the molecule was classed as inactive in assay [1], in [2], in assay [3], in assay [4], in assay [12] and in assay [13]. Also, the molecule was called inactive in assay [5], in assay [6], in assay [7], in assay [14], in assay [8] and in [9]. For the same molecule, the outcome in [10] and in assay [15] was inactive.
For `Clc1ccc(COC(Cn2ccnc2)c2ccc(Cl)cc2Cl)cc1` (stereo unspecified), the molecule was classed as inactive in assay [3], in assay [4], in [12], in assay [5], in assay [16] and in [6]. Also, the call in assay [17], in [14], in assay [8] and in [15] was inactive.
For `CCC[CH2][Sn]([CH2]CCC)([CH2]CCC)[O]C(=O)c1ccccc1`, the AC50 is 0.0115 µM (active) in assay [18], 0.137 µM (active) in [7] and 0.774 µM (active) in [14]. Besides, the outcome in assay [3], in assay [4], in assay [5], in assay [16], in assay [6] and in assay [8] was inactive. In [10], the molecule was classed as inactive.
As to `Cl/C=C\C[N+]12CN3CN(CN(C3)C1)C2`, the molecule was called inactive in [1], in assay [2], in [3], in assay [4], in assay [12] and in [16]. The result in assay [6], in assay [7], in [19], in assay [8], in [9] and in assay [15] was inactive. Besides, the AC50 in [5] is 26 µM (active).
Regarding `COc1ccc(C=O)cc1OC`, the molecule was called inactive in assay [1], in assay [3], in [4], in assay [12], in [5] and in assay [16]. Besides, the call in assay [6], in assay [19], in [8] and in assay [9] was inactive. Also, the AC50 in assay [14] was 58.6 µM (active).
With `COP(=S)(OC)Oc1ccc(S(=O)(=O)N(C)C)cc1`, the call in [1], in assay [2], in assay [3], in assay [4], in assay [12] and in assay [13] was inactive. The molecule was called inactive in [5], in [6], in [14], in [19], in assay [8] and in assay [9]. The molecule was classed as inactive in [11]. The AC50 in assay [7] was 38.8 µM (active).
For the molecule `C=CC#N`, the molecule was classed as inactive in assay [1], in [3], in assay [4], in [12], in assay [13] and in assay [5]. Further, the molecule was classed as inactive in [16], in assay [6], in [7], in [14], in [19] and in [8]. The molecule was classed as inactive in assay [9] and in assay [10].
Regarding `O=C(Cc1ccccc1)c1ccccc1`, the molecule was classed as inactive in [1], in assay [2], in [3], in assay [4], in assay [12] and in assay [5]. For the same molecule, the call in [16], in [6], in assay [7], in assay [17], in assay [8] and in assay [9] was inactive. Moreover, the outcome in assay [15] was inactive. Besides, in [14], the AC50 is 22.7 µM (active).
